Screening results (PubChem)
An excerpt weighted towards active compounds, which were near 6.8% of everything screened.
Abs 340nm: compound absorbs light at 340 nm; compound absorbance at 340 nm, fold over control; 65,000 tested, under 10 active; fold change at 10 µM;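 active = at 10 µM dose, initial 340 nm absorbance at least 2 fold that of control wells; inactive = change under 2 fold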;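 also: initial absorbance extrapolated from kinetic A340 decline of NADH oxidation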
NADH coupling: inhibitors of enzymes used to reach an NAD/NADH endpoint; coupled PK/LDH NADH assays, four targets; IC50, µM (doses to about 10 µM), for the others: at the highest dose inhibition; 65,000 tested, 0.02% active; AID 774;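 active = single-dose screening hits from any of four coupled enzyme assays that gave an IC50 when retested across doses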;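 also: the DPM-DC format reads NADH fluorescence rather than 340 nm absorbance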
MK inhibit: S. pneumoniae mevalonate kinase inhibition; purified MK, PK/LDH-coupled NADH absorbance 340 nm; inhibition, % at 10 µM; 65,000 tested, 0.48% active; AID 555;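 active = ranked among the strongest by inhibition in the single 10 µM screen, a fixed top-ranked set picked for dose follow-up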
Spn DPM-DC inh: blocks S. pneumoniae diphosphomevalonate decarboxylase | purified DPM-DC, PK/LDH coupled NADH fluorescence | calls only at 10 µM | 65,000 tested, 0.49% active | AID 556;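 active = the 320 compounds with the highest percent inhibition in the single-dose primary screen, excluding strongly autofluorescent ones, cut at about 32% in these data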;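 also: kinetic rate of NADH fluorescence loss reporting ADP formed by the decarboxylase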
Spn PMK inh: blocks S. pneumoniae phosphomevalonate kinase | purified PMK, PK/LDH-coupled NADH absorbance 340 nm | inhibition, % at 10 µM | 65,000 tested, 0.49% active | AID 539;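 active = top-ranked compounds by inhibition in the single 10 µM screen, taking a fixed number of the strongest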;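 also: 0% = full reaction with DMSO carrier and 100% = background rate without enzyme reaction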
Autofluor 339: intrinsic fluorescence of library compounds, ex339/em460 – biochemical, MLSMR library, data from DPM-DC assay, artefact control, profiling panel; compound autofluorescence, ex339/em460 nm, NADH buffer; hits give high values; 1 = no-compound wells, NADH background; fluorescence fold increase at 10 µM; 65,000 tested, 5.5% active; AID 709;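 active = at 10 µM, mean starting fluorescence two-fold or more over control wells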;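 also: signal is the first read of a kinetic run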
* marks the source's active call; other numbers are inactive results; [ ] = dose if it differs, or a comment.

Results for COC(=O)c1ccc(C(=O)OC)c(NC(=O)c2ocnc2C)c1 ?
Abs 340nm: 1; NADH coupling: 11.0%; MK inhibit: 8.0; Spn DPM-DC inh: inactive; Spn PMK inh: 13.0; Autofluor 339: 1.65

Results for CC(=O)Nc1cccc(-c2nc3ccc(NC(C)=O)cc3[nH]2)c1 ?
Abs 340nm: 1.04; NADH coupling: 5.0%; MK inhibit: 4.0; Spn PMK inh: 6.0; Autofluor 339: 4.88*

Results for CCOc1ccc2[nH]c(=O)c(CN(CC3CCCN3CC)C(=O)NCc3ccccc3)cc2c1 (centres undefined) ?
Abs 340nm: 1.02; NADH coupling: 10.0%; MK inhibit: 0.0; Spn PMK inh: 19.0; Autofluor 339: 3.41*

Results for Cc1ccc(-c2cc(C(=O)NCc3ccco3)c3ccccc3n2)o1 ?
Abs 340nm: 1.06; NADH coupling: 9.0%; MK inhibit: 11.0; Spn PMK inh: 6.0; Autofluor 339: 4.94*

How did CCC(C)(C)n1nnnc1C(c1ccc(OC)c(OC)c1)N1CCN(c2ccc(OC)cc2)CC1 (centres undefined) do in these assays?
Abs 340nm: 1.03; NADH coupling: 3.0%; MK inhibit: 10.0; Spn DPM-DC inh: inactive; Spn PMK inh: 0.0; Autofluor 339: 1.11

How did Cc1cccn2cc(-c3ccc(S(=O)(=O)N4CCOCC4)cc3)nc12 do in these assays?
Abs 340nm: 1.12; NADH coupling: 2.0%; MK inhibit: 4.0; Spn PMK inh: 0.0; Autofluor 339: 2.17*

What do the screens show for `CN(C)CCN(Cc1ccccc1)c1ccccn1`?
Abs 340nm: 0.99; NADH coupling: 2.0%; MK inhibit: 6.0; Spn DPM-DC inh: inactive; Spn PMK inh: 0.0; Autofluor 339: 1.04

How did COC(=O)C1=C(C)NC2=C(C(=O)CCC2)C1c1cccs1 (centres undefined) do in these assays?
Abs 340nm: 1.06; NADH coupling: 7.0%; MK inhibit: 3.0; Spn DPM-DC inh: inactive; Spn PMK inh: 4.0; Autofluor 339: 1.55

What do the screens show for `COc1ccc2c(c1)c1ncnc(N3CCN(Cc4ccc5c(c4)OCO5)CC3)c1n2C`?
Abs 340nm: 1; NADH coupling: 6.0%; MK inhibit: 5.0; Spn DPM-DC inh: inactive; Spn PMK inh: 7.0; Autofluor 339: 3.23*

How did CC(=O)c1cc2cc(O)ccc2o1 do in these assays?
Abs 340nm: 1.12; NADH coupling: 10.0%; MK inhibit: 8.0; Spn PMK inh: 11.0; Autofluor 339: 4.37*

What do the screens show for `Cc1cc(C)c(C#N)c(N2CCCC2)n1`?
Abs 340nm: 1.09; NADH coupling: 10.0%; MK inhibit: 15.0; Spn PMK inh: 4.0; Autofluor 339: 3.62*

Results for CCOC(=O)c1ccc(Oc2c(C)oc3c(CN4CCN(C)CC4)c(O)ccc3c2=O)cc1 ?
Abs 340nm: 1.14; NADH coupling: 10.0%; MK inhibit: 7.0; Spn PMK inh: 12.0; Autofluor 339: 3.86*

How did COc1ccccc1-c1nc(C#N)c(N2CCN(c3cccc(Cl)c3)CC2)o1 do in these assays?
Abs 340nm: 0.91; NADH coupling: 18.0%; MK inhibit: 17.0; Spn PMK inh: 18.0; Autofluor 339: 3.52*

What do the screens show for `CN(CCNC(=O)C1CC(=O)N(C2CCCC2)C1)Cc1ccccc1` (centres undefined)?
Abs 340nm: 1.05; NADH coupling: 4.0%; MK inhibit: 4.0; Spn DPM-DC inh: inactive; Spn PMK inh: 9.0; Autofluor 339: 1.06

How did COc1cccc(-c2nc(N3CC(C)CC(C)C3)c3ccccc3n2)c1O (centres undefined) do in these assays?
Abs 340nm: 1.03; NADH coupling: 6.0%; MK inhibit: 0.0; Spn DPM-DC inh: inactive; Spn PMK inh: 6.0; Autofluor 339: 1.04

How did CCCCSc1nnc2n(CCc3ccccc3)c(=O)c3c4c(sc3n12)COC(C)(C)C4 do in these assays?
Abs 340nm: 0.98; NADH coupling: 4.0%; MK inhibit: 2.0; Spn DPM-DC inh: inactive; Spn PMK inh: 11.0; Autofluor 339: 1.14

What do the screens show for `Cn1c(Cn2c(=O)sc3ccccc32)nnc1SCC(=O)NC1CCCCC1`?
Abs 340nm: 1.06; NADH coupling: 3.0%; MK inhibit: 5.0; Spn DPM-DC inh: inactive; Spn PMK inh: 4.0; Autofluor 339: 1.1

How did NC(=O)C1(N2CCCCC2)CCN(C(=O)CCCn2c(=O)[nH]c3ccsc3c2=O)CC1 do in these assays?
Abs 340nm: 1; NADH coupling: 4.0%; MK inhibit: 8.0; Spn DPM-DC inh: inactive; Spn PMK inh: 5.0; Autofluor 339: 0.98

What do the screens show for `COC(=O)Cn1c(CCC(=O)O)ccc1-c1ccccc1`?
Abs 340nm: 1.04; NADH coupling: 0.0%; MK inhibit: 0.0; Spn PMK inh: 0.0; Autofluor 339: 2.2*

Results for O=C(N1CCN(c2ccccc2)CC1)C(F)(F)C(F)F ?
Abs 340nm: 1.03; NADH coupling: 5.0%; MK inhibit: 9.0; Spn DPM-DC inh: inactive; Spn PMK inh: 0.0; Autofluor 339: 1.08

How did COCCn1c(C)cc(C(=O)COC(=O)CCc2ccc(S(=O)(=O)N3CCOCC3)cc2)c1C do in these assays?
Abs 340nm: 1.04; NADH coupling: 4.0%; MK inhibit: 0.0; Spn DPM-DC inh: inactive; Spn PMK inh: 13.0; Autofluor 339: 1.11

How did CCc1cc2c(=O)c(-c3nc4ccccc4n3C)c(C)oc2c(CN2CCOCC2)c1O do in these assays?
Abs 340nm: 1.07; NADH coupling: 5.0%; MK inhibit: 4.0; Spn PMK inh: 5.0; Autofluor 339: 2.11*

How did Cc1c(N=Cc2cc3c(cc2Cl)OCO3)c(=O)n(-c2ccccc2)n1C do in these assays?
Abs 340nm: 1.2; NADH coupling: 2.0%; MK inhibit: 2.0; Spn DPM-DC inh: inactive; Spn PMK inh: 3.0; Autofluor 339: 1.06

Results for Cc1cc(=O)oc2cc3c(cc12)OCCN3 ?
Abs 340nm: 1.12; NADH coupling: 8.0%; MK inhibit: 4.0; Spn PMK inh: 11.0; Autofluor 339: 2.08*

Results for COc1ccccc1NC(=O)Cn1cnc2c(oc3ccccc32)c1=O ?
Abs 340nm: 1.02; NADH coupling: 4.0%; MK inhibit: 7.0; Spn DPM-DC inh: inactive; Spn PMK inh: 4.0; Autofluor 339: 1.05

Results for CCOc1ccccc1OCCn1nnc2ccccc21 ?
Abs 340nm: 1; NADH coupling: 5.0%; MK inhibit: 11.0; Spn DPM-DC inh: inactive; Spn PMK inh: 12.0; Autofluor 339: 1.08

Results for Cc1cc(=O)oc2cc(OCC(=O)N3CCCC(C)C3)ccc12 (centres undefined) ?
Abs 340nm: 1.04; NADH coupling: 7.0%; MK inhibit: 2.0; Spn DPM-DC inh: inactive; Spn PMK inh: 13.0; Autofluor 339: 2.69*

Results for COc1ccc(N(Cc2cc3cc(OC)ccc3[nH]c2=O)C(=O)c2cccnc2)cc1 ?
Abs 340nm: 1.09; NADH coupling: 10.0%; MK inhibit: 10.0; Spn DPM-DC inh: inactive; Spn PMK inh: 4.0; Autofluor 339: 2.7*

Results for CCn1nc(NC(=O)c2ccccn2)c2cc3cc(C)ccc3nc21 ?
Abs 340nm: 1.05; NADH coupling: 14.0%; MK inhibit: 9.0; Spn DPM-DC inh: inactive; Spn PMK inh: 12.0; Autofluor 339: 3.01*
